D2 ag-1 = activates the human D2 dopamine receptor; P14416; HEK293 T-REx D2 cells, calcium flux agonist mode; activation, % at 2 µM; 340,000 compounds, 0.53% hits; AID 485358;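 active means activation over 3 SD above normal in the single-dose calcium agonist read, cut at about 30% in these data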
Target sequence (P14416 whole entry, looked up): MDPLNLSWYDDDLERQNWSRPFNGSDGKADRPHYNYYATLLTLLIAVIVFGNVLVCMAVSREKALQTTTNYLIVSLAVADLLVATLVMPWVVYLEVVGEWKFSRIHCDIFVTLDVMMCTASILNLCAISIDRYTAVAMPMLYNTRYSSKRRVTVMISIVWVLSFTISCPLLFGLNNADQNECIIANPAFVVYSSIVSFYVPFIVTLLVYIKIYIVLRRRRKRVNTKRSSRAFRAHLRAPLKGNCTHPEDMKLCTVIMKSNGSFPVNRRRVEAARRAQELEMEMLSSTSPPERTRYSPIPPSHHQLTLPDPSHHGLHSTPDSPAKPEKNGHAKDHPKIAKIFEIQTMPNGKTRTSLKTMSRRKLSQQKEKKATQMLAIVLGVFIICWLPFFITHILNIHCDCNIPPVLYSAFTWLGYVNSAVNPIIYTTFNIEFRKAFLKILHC
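Tetracycline-induced HEK293 Trex cells with D2 receptor force-coupled to calcium signaling, plated overnight at 30 C and loaded with no-wash calcium dye. Calcium flux read kinetically for 180 s after compound addition; responses flag agonists.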
D2 PAM-1 = D2 dopamine receptor (human) potentiation. P14416. HEK293 T-REx D2, calcium flux, EC20 dopamine potentiation. potentiation, % at 10 µM. 340,000 compounds, 0.34% hits;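 active means potentiation over 3 SD above the plate norm, cut at about 30% in these data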
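Cells plated with tetracycline inducer and held overnight at 30 C; calcium dye loaded 30–90 min at room temperature; baseline taken, compound added and read 180 s; EC20 dopamine then added and read 180 s.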
D2 antag = D2 dopamine receptor (human) antagonism. P14416. HEK293 TREx D2 cells, calcium flux, dopamine EC80. inhibition, % at 10 µM. 340,000 compounds, 2% hits. AID 485344; in the data active means inhibition above about 30%; inactive means below that, where a call was filed
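Overnight-induced (tetracycline, 30 C) HEK293 T-REx cells carrying force-coupled D2 receive a no-wash calcium dye, then compound, then EC80 dopamine at 180 s; signals are read kinetically throughout.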
D2 ag-2 = agonists of human D2 dopamine receptor (beta-arrestin); P14416; DiscoveRx PathHunter D2 beta-arrestin, luminescence, 90 min; 100% = 57 uM dopamine signal; activation, % (no concentration beside the values); 360,000 compounds, 0.084% hits; in the data active means activation above about 40%
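Agonist mode: compounds alone added to overnight-plated D2 PathHunter cells for 90 min at 37 C, with 57 uM final dopamine (EC100) defining full response. Beta-arrestin recruitment detected by chemiluminescent reagent, read after 1 h at ambient temperature.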
D2 PAM-2 = positive allosteric modulators of human D2 dopamine receptor; DiscoveRx D2 beta-arrestin cells, luminescence, 90 min; 100% = 57 uM dopamine signal; 360,000 compounds, 0.23% hits; potentiation, % (concentration not given with the values); P14416; in the data active means potentiation above about 50%
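D2 cells co-treated with compound plus 50 nM dopamine (EC20) for 90 min at 37 deg C to detect potentiation. Beta-arrestin recruitment was read as enzyme-fragment luminescence after 1 h at ambient temperature. Full response was set by 57 uM dopamine.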
Hits are given with their value; . = inactive; ? = inconclusive; / = no result given. Rows were chosen to be rich in hits. Some 2.4% of all compounds tested hit in one or more screens of this group.

SMILES	D2 ag-1	D2 PAM-1	D2 antag	D2 ag-2	D2 PAM-2
N/C(=N\OS(=O)(=O)c1ccc2ccccc2c1)c1ccncc1	.	.	.	41	151
Cc1ccc(OCC(=O)N(Cc2nnc(-c3ccccc3Cl)o2)C2CC2)cc1C	.	.	.	.	.
COC(=O)c1ccc(NC(=O)CSCc2ccccc2)cc1	.	.	.	.	.
COc1ccc(Cl)cc1NC(=O)NCC1CCN(Cc2cc(C)ccc2C)CC1	.	.	54.6	.	.
O=C(OCCc1cc2ccccc2c(=O)o1)c1ccc(F)cc1	.	.	.	.	.
COc1ccc(/C=C/C(=O)Nc2cc(C(F)(F)F)ccc2Cl)cc1	.	.	32	.	.
O=C(C1CCC(Cn2c(=O)c3sccc3n(Cc3cccc(F)c3)c2=O)CC1)N1CCOCC1 (configuration not stated)	.	.	/	/	/
CC(C)(C)S(=O)N1Cc2cc(C(=O)N3CCc4ccccc4C3)nc(-c3cccc(-c4ccncc4)c3)c2[C@H]1CCO (some centres not stated)	/	/	/	.	.
COc1c2ccc(C(=O)NCc3cc(C(F)(F)F)cc(C(F)(F)F)c3)cc2nn1C	.	.	40.8	.	.
CCCc1nnc(NC(=O)c2nc(SCC)ncc2Cl)s1	.	.	/	/	/
COc1ccc(Cl)cc1NC(=O)CN(C)C(=O)c1cn(-c2ccccc2)nc1-c1cccnc1	.	.	44.3	.	.
COc1ccc(N(CC(=O)NCc2cccs2)S(=O)(=O)c2ccc(F)cc2)cc1	.	.	.	.	.
COc1cccc(CC2(CO)CCCN(Cc3ccc(CN4CCCCC4)s3)C2)c1 (configuration not stated)	.	.	40	.	.
CCOC(=O)N1CCN(C(=O)CN2C(=O)COc3ccc(C)cc32)CC1	.	.	37	.	.
CC1CCCCN1C(=O)/C=C/c1ccccc1[N+](=O)[O-] (configuration not stated)	.	.	30.1	.	.
CCOC(=O)C1CCCN(Cc2ccc(-c3ccccc3)cc2)C1 (configuration not stated)	.	.	57.9	.	.
c1ccc(N2CCN(c3nc(-c4cccs4)nc4ccccc34)CC2)cc1	/	.	/	.	.
Cc1ccc(-c2nc3scc(CCNS(=O)(=O)c4ccc(C)c(C)c4)n3n2)cc1	.	.	/	/	/
N#Cc1cc(NCC2CCCO2)c([N+](=O)[O-])cc1C#N (configuration not stated)	.	.	.	.	50
O=S1(=O)CCC(NC(=S)Nc2ccc3ccccc3c2)C1 (configuration not stated)	.	.	.	.	.
O=C(CCN1CCN(S(=O)(=O)c2ccc(Cl)cc2)CC1)Nc1ccccc1F	.	.	.	.	.
O=S(=O)(NCCc1csc(-c2cccnc2)n1)c1cccc(F)c1	.	.	.	.	.
CN(C)c1cccc2c(S(=O)(=O)Nc3ccccn3)cccc12	.	/	.	.	54
CCn1c(COc2cccc3ccccc23)nnc1SCC(N)=O	.	36.6	.	.	.
CCCSc1nnc2n(C)c(=O)c3c4c(sc3n12)CCC4	.	.	40.1	.	.
Cn1c(CSCc2ccc(Cl)c(Cl)c2)nnc1SCC(=O)Nc1nccs1	.	.	.	?	69.6
COc1ccc(OCC(=O)Nc2ccc(C(=O)OCc3cc(=O)n4nc(C)sc4n3)cc2)cc1	.	.	/	/	/
COc1ccc(OCc2cc(C(=O)N(C)CC3CCCCO3)no2)c(Cl)c1 (configuration not stated)	.	.	.	.	.
CCOCc1nnc(NC(=O)c2ccc(OC)cc2)s1	.	.	32.9	.	.
COc1ccc(Cl)cc1C(=O)N1CCN(c2ccccn2)CC1	.	.	.	.	.

Assay outcomes: PubChem, National Center for Advancing Translational Sciences (NCATS)
